# Laboratory results taken from PubChem BioAssay (Tox21).
# Records with an inconclusive call do not appear. Where a structure was tested more than once in an assay, its records may differ in their call. The source made the active and inactive calls. Calls come from the whole dose curve; as a rule, active = well fitted inhibition curve with a large enough effect in the repeat runs; inconclusive = weak or mixed curves, or effect the other way; inactive = no such curve, though single readings can be large or run the other way.
# Experiment: qHTS assay to identify small molecule antagonists of the retinoic acid receptor (RAR) signaling pathway (AID 1159552; note: nearly all actives have a fitted effect of over 50% in size)
# Conditions: C3RL4 RARE luciferase reporter, retinol-stimulated, 6 h; series mostly up to 92.4 µM; activity, negative = inhibition: at the top concentration
# Description: National Center for Advancing Translational Sciences [NCATS]
# NIH Chemical Genomics Center [NCGC]
# U.S. Environmental Protection Agency [EPA]
# National Institutes of Environmental Health Sciences [NIEHS]
# National Toxicology Program [NTP]
# U.S. Food and Drug Administration [FDA]
# All-trans Retinoic acid (atRA) is the potent natural metabolite of retinol and plays an important role in normal embryonic development and maintenance of cellular phenotype in adult animals. atRA is the activating ligand for the retinoic acid receptors (RARs) which form heterodimers with retinoid X receptors (RXRs) on the retinoic acid response element (RARE). Through activation of the RAR/RXRs nuclear receptors, atRA regulates the transcription of a large number of protein-coding genes and regulatory RNAs. Intracellular levels of atRA are controlled by the retinol signaling pathway (RSP) that regulates the biosynthesis and catabolism of atRA to maintain physiological levels. Chemicals that interfere with the RSP can cause abnormal intracellular levels of atRA and therefore are potential developmental toxicants. To assess compounds for the potential adverse effect on embryonic development through interfering with retinol signaling, a cell-based RARE luciferase reporter gene assay was used. C3RL4 cell line (OARSA/CFSAN/FDA, Laurel, MD) was used to screen Tox21 10K compound library for identifying inhibitors of the RSP.
# Tox21 Assay Protocol Summary:
# C3RL4 cells were seeded at 1,000/well in 4 uL of assay medium into white solid 1,536-well tissue culture plates (Greiner Bio-One North America Inc. Monroe, NC) using a Multidrop Combi (Thermo Scientific, Waltham, MA) dispenser. After incubation at 37 C and 5% CO2 for an overnight, 23 nL of compounds dissolved in DMSO, positive control or DMSO only were transferred by a Pintool station (Kalypsys, San Diego, CA). One ul of 1 uM (final concentration) of Retinol was added right after the compound addition by using a Flying Reagent Dispenser (FRD) (Aurora Discovery, San Diego, CA). After 6 hr incubation at 37 C and 5% CO2, 5 uL of Amplite Luciferase reagent (AAT Bioquest Inc. Sunnyvale, CA) was added to each assay plate using an FRD. Luminescence was quantified on a ViewLux plate reader (PerkinElmer, Waltham, MA) after 30 min incubation at room temperature.
# % is set by controls: 0 for no effect and ±100 for the full control effect; potency is the fitted concentration of half-maximal effect.
SMILES,"activity, negative = inhibition",Potency
CCn1cc(C(=O)O)c(=O)c2cc(F)c(N3CCNCC3)cc21,-9.43% [at 42.5 µM] (inactive),
CC(CCC(=O)O)C(=O)O (stereo not given),-6.3% (inactive),
CC[C@]1(O)C[C@H]2CN(CCc3c([nH]c4ccccc34)[C@@](C(=O)OC)(c3cc4c(cc3OC)N(C=O)[C@H]3[C@@](O)(C(=O)OC)[C@H](OC(C)=O)[C@]5(CC)C=CCN6CC[C@]43[C@@H]65)C2)C1,,168 nM (active)
O=C1Cc2ccccc2N1c1c(Cl)cccc1Cl,3% (inactive),
CCCCCCCC/C=C\CCCCCCCCCCCC(=O)O,10.5% (inactive),
CCC(C)COC(=O)CC(C)C (stereo not given),-9.8% (inactive),
CC1CC(OC(=O)C(O)c2ccccc2)CC(C)(C)N1C (stereo not given),0.83% [at 42.5 µM] (inactive),
C=CC(=O)[O-].C=CC(=O)[O-].[Zn+2],252% (inactive),
CN(C)CCN1C(=O)c2ccccc2N(C)c2ccccc21,-4.95% [at 42.5 µM] (inactive),
N#CCc1ccc(Cl)cc1Cl,0.901% (inactive),
CC(=O)[C@H]1[C@H](C#N)C[C@H]2[C@@H]3CC=C4C[C@@H](O)CC[C@]4(C)[C@H]3CC[C@@]21C,44.7% [at 42.5 µM] (inactive),
Cc1cc(C)c(N)cc1C,24.8% (inactive),
C[C@@]12CCC[C@H]1[C@@H]1CC[C@H]3C[C@@H](O)CC[C@]3(C)[C@H]1CC2,52.3% [at 42.5 µM] (inactive),
C=C(C)C(=O)OCCCCCCCCCCCCC,45.2% (inactive),
C1C[C@@H]2[C@H]3CC[C@H](C3)[C@@H]2C1,-2.63% (inactive),
Oc1ccc(Cl)c2cccnc12,156% [at 42.5 µM] (inactive),
C(=C\c1ccccc1)/c1ccccc1,118% (inactive),
Nc1cccc2c1CN(C1CCC(=O)NC1=O)C2=O (stereo not given),6.72% [at 42.5 µM] (inactive),
O=C(CCCN1CC=C(n2c(=O)[nH]c3ccccc32)CC1)c1ccc(F)cc1,-10.1% [at 42.5 µM] (inactive),
O=Cc1c2ccccc2c(Cl)c2ccccc12,8.31% [at 42.5 µM] (inactive),

SMILES,"activity, negative = inhibition",Potency
O=C(CCc1ccc(O)cc1)c1c(O)cc(O)cc1O,8.24% (inactive),
CCCCC(CC)CN (stereo not given),-9.58% (inactive),
C=C(C)CCCC(C)CCO (stereo not given),-0.174% (inactive),
CC(CO)CO,-11.9% (inactive),
COc1cc(N)c(Cl)cc1C(=O)NC1CCN(CCCOc2ccc(F)cc2)CC1OC (stereo not given),0.267% [at 42.5 µM] (inactive),
CNC(=O)c1cnn(-c2nc(N)c3ncn([C@@H]4O[C@H](CO)[C@@H](O)[C@H]4O)c3n2)c1,1.92% [at 42.5 µM] (inactive),
O[C@@H]1CO[C@H]2[C@@H]1OC[C@@H]2O,5.7% [at 42.5 µM] (inactive),
CC(=O)OCCN(CCOC(C)=O)c1ccc(N=Nc2ccc([N+](=O)[O-])cc2C#N)cc1,12% (inactive),
CC(C)(C)C(=O)C(=O)O,2.73% (inactive),
C=CC(=O)OCC1CC2CC1C1CCC(COC(=O)C=C)C21 (stereo not given),,8630 nM (active)
O=C(Nc1cccc2c(=O)cc(-c3nn[nH]n3)oc12)c1ccc(OCCCCc2ccccc2)cc1,1.01% [at 42.5 µM] (inactive),
O=C(OCC(O)CO)c1ccccc1Nc1ccnc2cc(Cl)ccc12 (stereo not given),110% [at 42.5 µM] (inactive),
O=C(O)C[C@H](NC(=O)OCc1ccccc1)C(=O)O,7.63% (inactive),
CC(C)C=O,-14.2% (inactive),
O=C1NC(=O)c2cc([N+](=O)[O-])ccc21,-3.1% (inactive),
CN1CC(=O)N2[C@H](c3ccc4c(c3)OCO4)c3[nH]c4ccccc4c3C[C@@H]2C1=O,1.15% [at 42.5 µM] (inactive),
CC(CN(C)C)C(C)(O)Cc1ccc(Cl)cc1 (stereo not given),-7.46% [at 42.5 µM] (inactive),
CCOC(=O)c1ccccc1C(=C1C=C(Br)C(=O)C(Br)=C1)c1cc(Br)c(O)c(Br)c1,-1.73% [at 42.5 µM] (inactive),
Oc1cccc(O)c1O,-11.9% (inactive),
C[C@]12CC[C@@H]3c4ccc(O)cc4CC[C@H]3[C@@H]1CC[C@@H]2OC(=O)CCC1CCCC1,,61.1 µM (active) and inactive
